# Experimental data reported in PubChem BioAssay (Tox21).
# Results filed as inconclusive are left out. The source made the active and inactive calls. Calls follow the shape of the full dose curve.
# Assay: qHTS assay to identify small molecule antagonists of the estrogen receptor alpha (ER-alpha) signaling pathway using the BG1 cell line (AID 743080);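 also: BG1 cells stimulated with 17beta-estradiol alongside compound; nearly all actives have a fitted effect of over 25% in size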
# Details: BG1Luc4E2 ERE-luciferase antagonist mode, luminescence; series mostly up to 70.3 µM; activity change, negative = inhibition: at the top concentration
# Outline: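 Seeding, 24 h rest, compound transfer from DMSO, 17beta-estradiol addition, 21.5 h incubation, CellTiter-Fluor (30 min, 37 C), then ONE-Glo (30 min, room temperature): this sequence was run on BG1-Luc-4E2 reporter cells.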
# % is scaled to controls: 0 for no effect and ±100 for the full control effect.
row,SMILES,"activity change, negative = inhibition"
1,C=C1c2c(Cl)ccc(O)c2C(O)=C2C(=O)[C@]3(O)C(O)=C(C(N)=O)C(=O)[C@@H](N(C)C)[C@@H]3[C@@H](O)[C@H]12,1.5% [at 32.5 µM] (inactive)
2,O=P(O)(O)C(O)(Cc1cnc2ccccn12)P(=O)(O)O,-7.13% (inactive)
3,CCCCCCCCCCCCCCCCCC(=O)OCCO,15% (inactive)
4,COc1cc(S(C)=O)ccc1-c1nc2ncccc2[nH]1 (configuration not stated),2.52% (inactive)
5,c1ccc2c(CCC3CCNCC3)c[nH]c2c1,10.2% (inactive)
6,Cc1cc(Nc2ccccc2C(=O)O)ccc1Cl,23.6% (inactive)
7,O=c1[nH]cnc2[nH]cc(CN3CCCCC3)c12,-8% (inactive)
8,O=C(O)c1ccc(OCCn2ccnc2)cc1,1.2% (inactive)
9,CNC[C@@H]1CC[C@@H](N)[C@@H](O[C@H]2[C@H](O)[C@@H](O[C@H]3OC[C@](C)(O)[C@H](NC)[C@H]3O)[C@H](N)C[C@@H]2N)O1,9.77% (inactive)
10,Nc1ccn(C[C@@H](CO)OCP(=O)(O)O)c(=O)n1,1.46% (inactive)
11,CN=C(NC)NCc1ccccc1,-0.344% (inactive)
12,C[N+](C)(CCCCCC[N+](C)(C)C1c2ccccc2-c2ccccc21)C1c2ccccc2-c2ccccc21,0.371% (inactive)
13,O=P(O)(O)OC(Cn1cncn1)(Cn1cncn1)c1ccc(F)cc1F,9.4% (inactive)
14,CCCC(=O)N1CCCN(c2nc(N)c3cc(OC)c(OC)cc3n2)CC1,-5.89% (inactive)
15,OCC(O)COc1ccc(Cl)cc1 (configuration not stated),0.281% (inactive)
16,Cc1ccccc1CNc1ncnc2c1ncn2[C@@H]1O[C@H](CO)[C@@H](O)[C@H]1O,-14.1% (inactive)
17,CC(=O)OC[C@H]1O[C@@H](O[C@H]2[C@H](O)[C@@H](OC(=O)c3ccccc3C(=O)O)[C@H](O)O[C@@H]2COC(C)=O)[C@H](O)[C@@H](OC(=O)c2ccccc2C(=O)O)[C@@H]1O,7.98% (inactive)
